# Reference: PubChem BioAssay (NCI)
# Where “and” joins values, the source holds several entries; their conditions need not be identical. Equal entries are not always repeated. About 83,000 compounds went through this panel and 20% of them were active in at least one assay; those are over-represented in the sample as a whole.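 Negative percent growth values reflect cell death: -40 means 40% of the cells present at the start died, and -100 means all died.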 Calls of active or inactive are those of the source. The calls were made as follows: active = growth percent below 10; inactive = the rest.
# System: 786-0 renal
# Assay: NCI-60 one-dose screen, 48 h (100 = growth as untreated, 0 = no growth, -100 = all killed)
# Settings: 10 µM unless noted
row,SMILES,growth
1,COc1ccc(C(=O)c2c(N)c(C#N)cn2-c2ccc([N+](=O)[O-])cc2)cc1,109% (inactive)
2,Fc1ccc(F)c(CNc2nc(SCCN3CCOCC3)nc3c2cnn3CC(Cl)c2ccc(Br)cc2)c1 (stereo unspecified),17.7% (inactive)
3,COc1ccc(N=Nc2c(N)nn3c(N)c(C#N)c(-c4ccc(F)cc4)nc23)cc1,32% (inactive)
4,COc1cc(CNC(=O)[C@]23CCC(C)(C)CC2C2=CCC4[C@@]5(C)CCC(OC(C)=O)C(C)(C)C5CC[C@@]4(C)[C@]2(C)CC3)ccc1OCc1cn(-c2ccc(Cl)cc2Cl)nn1 (stereo partly specified),107% (inactive)
5,C/C(=N\Nc1ccc(C(=O)O)cc1)c1cnn(-c2cc(=O)[nH]c3ccc(C)cc23)c1C,93.2% (inactive)
6,N#Cc1cc(-c2ccnc(Nc3ccc(N4CCN(C5COC5)CC4)cc3)n2)ccc1N1CCCC1,16.9% (inactive)
7,O=C(N/N=C/c1ccc(Cl)cc1)c1ccc(OCc2nc3ccc(Cl)cc3[nH]2)cc1,-63.1% (active)
8,COc1ccc(-c2nc3ccccc3n2CC(=O)N=Nc2c(O)[nH]c3ccc(Br)cc23)cc1,97.3% (inactive)
9,Clc1ccccc1Nc1nnc(-c2c[nH]c3ccccc23)o1,36% (inactive)
10,O=C(NC(=S)N1CCN(c2ncnc3c2cnn3-c2ccccc2)CC1)c1ccc(Br)cc1,72% (inactive)
11,COc1ccc(/C=C/c2nc3ccccc3n3c(-c4cccc([N+](=O)[O-])c4)nnc23)cc1,-74.9% (active)
12,CS(=O)(=O)Nc1cc(-c2ccc3ncnc(Nc4ccc(OCc5cccnc5)c(Cl)c4)c3c2)cnc1Cl,2.08% (active)
13,O=C1CCC(N2C(=O)c3cccc(NCCOCCOCCOCCC(=O)NCCCC(=O)NC(c4ccc5c(c4)OCO5)c4cc(Cl)c5cccnc5c4O)c3C2=O)C(=O)C1 (stereo unspecified),70.8% (inactive)
14,COc1cc(/C=C/C(=O)c2cnn(-c3cc(=O)[nH]c4ccc(C)cc34)c2C)cc(OC)c1OC,-27% (active)
15,Cc1ccc(C(=O)Nc2cc(-n3cnc(F)c3)cc(C(F)(F)F)c2)cc1C#Cc1cnc2cccnn12,53.3% (inactive)
16,COc1cc(/C=C/C(=O)c2cnn(-c3cc(=O)[nH]c4ccc(Br)cc34)c2C)cc(OC)c1OC,-73% (active)
17,CCCCCCCOc1ccc(S(=O)(=O)Nc2ccc(C)c(F)c2C(=O)O)cc1,95% (inactive)
18,C#CCN(C)CCCOc1ccc(N(CC)C(=O)c2cc(C(C)C)c(O)cc2O)cc1Cl,21.6% (inactive)
19,COC(=O)CSC1=C(C)C(=O)C(OC)=C(OC)C1=O,99.9% (inactive)

row,SMILES,growth
1,Nc1cccc(-n2c(COc3ccc(I)cc3)nc3ccccc32)c1,106% (inactive) and 102% (inactive)
2,O=C(Nc1ccc(F)cc1)Nc1nc2ccc([N+](=O)[O-])cc2s1,1.6% (active)
3,CC(=O)Nc1cccc(-n2c(COc3ccc(I)cc3)nc3ccccc32)c1,101% (inactive) and 109% (inactive)
4,Cc1nc2sccn2c1-c1nnc(SCC(C)C)o1,82.3% (inactive)
5,COc1ccc2[nH]cc(-c3cc4nc(-c5cn(C)c6ncc(Br)cc56)cc(N)n4n3)c2c1,-95% (active)
6,Cc1nn(-c2ccccc2)c2ncn(CC(=O)N/N=C/c3ccccc3O)c(=O)c12,37.2% (inactive)
7,Cc1ccccc1NC(=O)c1cccc(NC(=O)CCl)c1,16.6% (inactive)
8,O=C1Nc2ccccc2/C1=C\c1ccc(OCC(=O)c2ccc(Br)cc2)cc1,89.8% (inactive)
9,CN1CCN(C(=O)Oc2cc3c(c4ccccc24)[C@H](CCl)CN3C(=O)c2cc3cc(OCCCN4CCC4)ccc3[nH]2)[C@@H]2CSSC[C@H]21,-89.1% (active)
10,O=C(CSc1nc2sc3c(c2c(=O)n1-c1ccc(Cl)cc1)CCCC3)NNC(=O)c1ccc(F)cc1,96.8% (inactive)
11,COC(=O)c1cc(C(C)=O)n2c3ccccc3c3ccccc3c12,36.6% (inactive)
12,COc1ccc(NC(=O)Nc2nc3ccc([N+](=O)[O-])cc3s2)cc1,35.3% (inactive)
13,CN(C)CCCc1ccc(Nc2cnn(C)c(=O)c2Cl)cc1,95.9% (inactive)
14,COc1ccc(NC2=C(I)C(=O)C(C)=C(C)C2=O)cc1,42.2% (inactive)
15,CN(C(=O)CN1C(=O)/C(=C/c2ccco2)SC1=S)C1CCS(=O)(=O)C1 (stereo unspecified),93.4% (inactive)
16,Cc1ccc(C(=O)C[n+]2cccc3c4ccccc4ccc32)cc1,34.4% (inactive)
17,Cc1ccc(/C=C/C(=O)c2ccc(S(=O)(=O)NCCNc3nc(N(C)C)nc(N4CCOCC4)n3)cc2)cc1,73% (inactive)
18,C=CCSc1nnc(-c2ccc(-c3nc4ccccc4[nH]3)cc2)o1,77.6% (inactive)
19,Cc1ccc(Nc2nnc(-c3c[nH]c4ccccc34)o2)c(C)c1,1.66% (active)

# System: COLO 205 colon
# Assay: as above
# Settings: 10 µM unless noted
row,SMILES,growth
1,COc1ccc(C(=O)c2c(N)c(C#N)cn2-c2ccc([N+](=O)[O-])cc2)cc1,105% (inactive)
2,Fc1ccc(F)c(CNc2nc(SCCN3CCOCC3)nc3c2cnn3CC(Cl)c2ccc(Br)cc2)c1 (stereo unspecified),-57% (active)
3,COc1ccc(N=Nc2c(N)nn3c(N)c(C#N)c(-c4ccc(F)cc4)nc23)cc1,105% (inactive)
4,COc1cc(CNC(=O)[C@]23CCC(C)(C)CC2C2=CCC4[C@@]5(C)CCC(OC(C)=O)C(C)(C)C5CC[C@@]4(C)[C@]2(C)CC3)ccc1OCc1cn(-c2ccc(Cl)cc2Cl)nn1 (stereo partly specified),118% (inactive)
5,C/C(=N\Nc1ccc(C(=O)O)cc1)c1cnn(-c2cc(=O)[nH]c3ccc(C)cc23)c1C,118% (inactive)
6,N#Cc1cc(-c2ccnc(Nc3ccc(N4CCN(C5COC5)CC4)cc3)n2)ccc1N1CCCC1,86.1% (inactive)
7,O=C(N/N=C/c1ccc(Cl)cc1)c1ccc(OCc2nc3ccc(Cl)cc3[nH]2)cc1,4.04% (active)
8,COc1ccc(-c2nc3ccccc3n2CC(=O)N=Nc2c(O)[nH]c3ccc(Br)cc23)cc1,83% (inactive)
9,Clc1ccccc1Nc1nnc(-c2c[nH]c3ccccc23)o1,-33.6% (active)
10,O=C(NC(=S)N1CCN(c2ncnc3c2cnn3-c2ccccc2)CC1)c1ccc(Br)cc1,98.7% (inactive)
11,COc1ccc(/C=C/c2nc3ccccc3n3c(-c4cccc([N+](=O)[O-])c4)nnc23)cc1,-70% (active)
12,CS(=O)(=O)Nc1cc(-c2ccc3ncnc(Nc4ccc(OCc5cccnc5)c(Cl)c4)c3c2)cnc1Cl,-73.5% (active)
13,O=C1CCC(N2C(=O)c3cccc(NCCOCCOCCOCCC(=O)NCCCC(=O)NC(c4ccc5c(c4)OCO5)c4cc(Cl)c5cccnc5c4O)c3C2=O)C(=O)C1 (stereo unspecified),24.5% (inactive)
14,COc1cc(/C=C/C(=O)c2cnn(-c3cc(=O)[nH]c4ccc(C)cc34)c2C)cc(OC)c1OC,-91.6% (active)
15,Cc1ccc(C(=O)Nc2cc(-n3cnc(F)c3)cc(C(F)(F)F)c2)cc1C#Cc1cnc2cccnn12,68.5% (inactive)
16,COc1cc(/C=C/C(=O)c2cnn(-c3cc(=O)[nH]c4ccc(Br)cc34)c2C)cc(OC)c1OC,-80.7% (active)
17,CCCCCCCOc1ccc(S(=O)(=O)Nc2ccc(C)c(F)c2C(=O)O)cc1,122% (inactive)
18,C#CCN(C)CCCOc1ccc(N(CC)C(=O)c2cc(C(C)C)c(O)cc2O)cc1Cl,4.62% (active)
19,COC(=O)CSC1=C(C)C(=O)C(OC)=C(OC)C1=O,102% (inactive)

row,SMILES,growth
1,Nc1cccc(-n2c(COc3ccc(I)cc3)nc3ccccc32)c1,81.4% (inactive) and 109% (inactive)
2,O=C(Nc1ccc(F)cc1)Nc1nc2ccc([N+](=O)[O-])cc2s1,-77.5% (active)
3,CC(=O)Nc1cccc(-n2c(COc3ccc(I)cc3)nc3ccccc32)c1,96.9% (inactive) and 128% (inactive)
4,Cc1nc2sccn2c1-c1nnc(SCC(C)C)o1,106% (inactive)
5,COc1ccc2[nH]cc(-c3cc4nc(-c5cn(C)c6ncc(Br)cc56)cc(N)n4n3)c2c1,-75.5% (active)
6,Cc1nn(-c2ccccc2)c2ncn(CC(=O)N/N=C/c3ccccc3O)c(=O)c12,10.3% (inactive)
7,Cc1ccccc1NC(=O)c1cccc(NC(=O)CCl)c1,76.5% (inactive)
8,O=C1Nc2ccccc2/C1=C\c1ccc(OCC(=O)c2ccc(Br)cc2)cc1,65.9% (inactive)
9,CN1CCN(C(=O)Oc2cc3c(c4ccccc24)[C@H](CCl)CN3C(=O)c2cc3cc(OCCCN4CCC4)ccc3[nH]2)[C@@H]2CSSC[C@H]21,-65.5% (active)
10,O=C(CSc1nc2sc3c(c2c(=O)n1-c1ccc(Cl)cc1)CCCC3)NNC(=O)c1ccc(F)cc1,125% (inactive)
11,COC(=O)c1cc(C(C)=O)n2c3ccccc3c3ccccc3c12,108% (inactive)
12,COc1ccc(NC(=O)Nc2nc3ccc([N+](=O)[O-])cc3s2)cc1,67.9% (inactive)
13,CN(C)CCCc1ccc(Nc2cnn(C)c(=O)c2Cl)cc1,118% (inactive)
14,COc1ccc(NC2=C(I)C(=O)C(C)=C(C)C2=O)cc1,123% (inactive)
15,CN(C(=O)CN1C(=O)/C(=C/c2ccco2)SC1=S)C1CCS(=O)(=O)C1 (stereo unspecified),119% (inactive)
16,Cc1ccc(C(=O)C[n+]2cccc3c4ccccc4ccc32)cc1,5.75% (active)
17,Cc1ccc(/C=C/C(=O)c2ccc(S(=O)(=O)NCCNc3nc(N(C)C)nc(N4CCOCC4)n3)cc2)cc1,114% (inactive)
18,C=CCSc1nnc(-c2ccc(-c3nc4ccccc4[nH]3)cc2)o1,82.6% (inactive)
19,Cc1ccc(Nc2nnc(-c3c[nH]c4ccccc34)o2)c(C)c1,-55.5% (active)
